A selection: hits, their analogues and other compounds. The true share with any hit is near 19%.
IL-1B inflam inh: qHTS for Inhibitors of Inflammasome Signaling: IL-1-beta AlphaLISA Primary Screen; THP-1 LPS/ATP IL-1B secretion, AlphaLISA, 16 h; stronger effect = lower value; activity change, % at 57.5 µM; 360,000 compounds, 4.7% hits; in the data active = activity change below about -50%; inconclusive = mostly about -30% to -49%
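THP-1 cells pretreated 1 hr with compounds (up to 57.5 uM final), then stimulated with LPS (250 ng/mL final) plus ATP (1.25 mM final); secreted IL-1B measured by AlphaLISA after 16 hr, decreased signal indicating inhibition.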
DT40 TDP1 CPT: qHTS for Inhibitors of human tyrosyl-DNA phosphodiesterase 1 (TDP1): qHTS in cells in presence of CPT. chicken DT40 Tdp1-/-;hTDP1 cells + 20 nM CPT, ATP luminescence, 48 h. Potency, µM (titrated, usually from 46.2 µM), usual class: inhibitors. 420,000 compounds, 12% hits; note: nearly all actives have a fitted effect of over 55% in size
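Chicken DT40 Tdp1-/- cells stably complemented with human TDP1 were seeded at 400 cells/well in medium containing 20 nM camptothecin, exposed to pin-transferred compounds, and grown at 37 °C for at least 48 hr. Viability was read as ATP luminescence.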
HT1080 IDH1KD tx: qHTS for induction of synthetic lethality in tumor cells producing 2HG: qHTS for the HT-1080-IDH1KD cell line. HT-1080 IDH1 knockdown viability, ATP luminescence, 48 h. Potency, µM (titrated, usually from 46.1 µM), most hits filed as cytotoxic. 360,000 compounds, 2% hits. AID 686971, 2013
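Using the IDH1-knockdown HT-1080 line run in the same batch and compound series as the NT line, viability after 48 h at 37 °C was determined by CellTiter-Glo luminescence and expressed as % activity.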
HT1080NT lethal: qHTS for induction of synthetic lethality in tumor cells producing 2HG: qHTS for the HT-1080-NT fibrosarcoma cell line; AID 686970, 2013; HT-1080-NT fibrosarcoma viability, CellTiter-Glo ATP luminescence, 48 h; 360,000 compounds, 1.6% hits; Potency, µM (doses to about 46.1 µM), hits mostly cytotoxic;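 note: NT is the 2HG producing partner of a matched IDH1 knockdown line; nearly all actives have a fitted effect of over 55% in size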
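Toxicity toward the 2HG-producing NT line was scored as %Activity, normalised to DMSO and no-cell wells, from CellTiter-Glo luminescence after 48 hours' treatment.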
DT40 TDP1 no CPT: qHTS for Inhibitors of human tyrosyl-DNA phosphodiesterase 1 (TDP1): qHTS in cells in absence of CPT; AID 686978, 2013; DT40 Tdp1-/- hTDP1 cells, no CPT, ATP luminescence, 48 h; Potency, µM (top dose mostly 46.2 µM), usual class: inhibitors; 420,000 compounds, 15% hits; note: nearly all actives have a fitted effect of over 55% in size
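A cellular qHTS used chicken DT40 cells lacking endogenous Tdp1 but carrying stably transfected human TDP1. Compounds were applied without camptothecin, and cell growth kinetics were judged by ATP-dependent luminescence after ≥48 hr.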
A number is an active result; i = inactive; ? = inconclusive; nt = no result given; [ ] = dose if it differs, or a comment. Unless noted, calls come from the whole dose curve; as a rule, active = well fitted curve in the direction sought with a large enough effect; inconclusive = small, poorly fitted or top-dose-only effect, or another doubt; inactive = no such curve, though single readings can be large; an effect the other way counts as inactive or inconclusive.

SMILES | IL-1B inflam inh | DT40 TDP1 CPT | HT1080 IDH1KD tx | HT1080NT lethal | DT40 TDP1 no CPT
O=S(=O)(Nc1cc(S(=O)(=O)N2CCOCC2)ccc1NCC1CCCO1)c1ccc(F)cc1 (stereo not given) | i | i | i | i | ?
c1coc(CNc2nc(-c3ccncc3)cs2)c1 | i | ? | i | i | i
CCN1CCN(S(=O)(=O)c2ccc(Cl)c(C(=O)N(C)C3CCCCC3)c2)CC1 | i | ? | i | i | ?
CCCCn1c(N)c(N(CC(C)C)C(=O)CN2C(=O)NC3(CCC(C(C)(C)CC)CC3)C2=O)c(=O)[nH]c1=O (stereo not given) | i | i | i | i | i
COc1cc(CNC(=O)c2ccc3c(c2)c(C)c(C)n3Cc2cccc(C)c2)cc(OC)c1OC | nt | 18µM | nt | nt | 8.2µM
COc1ccc(C(CNC(=O)c2cccc(N(C)C)c2)N2CCCC2)cc1 (stereo not given) | i | 23.1µM | i | i | ?
Fc1ccc(NC(=S)NNc2ncc(C(F)(F)F)cc2Cl)c(F)c1 | i | 11.6µM | 16.4µM | ? | 13µM
Cc1ccc(NC(=S)NNC(=S)Nc2ccc(C)cc2)cc1 | i | 6.51µM | i | i | 2.31µM
Cc1cccc(N2CCCC2=Nc2ccc(Br)cc2C#N)c1 | i | ? | i | i | i
CCOC(=O)c1ccc(Nc2nc(C)cc(C)c2C#N)cc1 | i | i | i | ? | i
Cn1ncc(N=Cc2ccc([N+](=O)[O-])cc2)c1C(=O)N1CCOCC1 | i | i | i | i | i
Cc1ccc(/C=C2\SC(=S)N(CCCC(=O)NNC(=O)c3ccccc3O)C2=O)cc1 | i | ? | i | i | 18.4µM
Nc1ccn([C@@H]2O[C@H](COS(=O)(=O)O)[C@@H](O)[C@H]2O)c(=O)n1 | i | 9.2µM | i | i | 1.84µM
Cc1cc(C)cc(OC(C)C(=O)Nc2ccccc2C(=O)NCc2cccnc2)c1 (stereo not given) | i | ? | i | i | ?
CCCCCCCCCCCCCCCC(=O)O[C@H](CC(=O)O)C[N+](C)(C)C | nt | ? | nt | nt | 29.9µM
CCOC(=O)c1c(NC(=O)CSc2nnc(-c3c[nH]c4ccccc34)n2CCOC)sc2c1CCCC2 | i | 23µM | i | ? | 15µM
Cc1ccccc1NC(=S)Nc1ccc(Br)cc1 | i | i | i | i | i
Cc1ccc(NC(=O)C2CCCN2S(=O)(=O)c2cccc3cccnc23)cc1C (stereo not given) | nt | ? | nt | nt | 21µM
CS(=O)(=O)N1CCCCC1c1cc(C(=O)Nc2ccc3c(c2)OCO3)no1 (stereo not given) | i | i | i | i | i
Cc1ccc(C(=O)NC(=S)/C=C2\N(C)c3ccccc3C2(C)C)cc1 | i | 8.2µM | i | i | 3.7µM
CN(CC(=O)Nc1ccc(F)cc1F)S(=O)(=O)c1ccc(C(=O)N2CCOCC2)s1 | nt | ? | nt | nt | i
Cc1ccc(S(=O)(=O)n2cc(CO)c3ccccc32)cc1 | i | ? | i | i | ?
COc1ccc(C(CNC(=O)c2cccc(S(=O)(=O)Nc3ccccc3OC)c2)N2CCCCC2)cc1 (stereo not given) | i | 18.4µM | i | i | ?
CC(=O)c1ccc(NC(=O)C2(c3ccccc3)CCOCC2)cc1 | i | i | i | i | i
C=C[C@@H]1c2cc(C)ccc2N(S(=O)(=O)c2ccc(C)cc2)[C@H](c2ccccc2C(F)(F)F)C1(C#N)C#N | i | 8.2µM | i | i | ?
SMILES | IL-1B inflam inh | DT40 TDP1 CPT | HT1080 IDH1KD tx | HT1080NT lethal | DT40 TDP1 no CPT
Nc1ccn(C2OC(COC(=O)C34CC5CC(CC(C5)C3)C4)C(O)C2O)c(=O)n1 (stereo not given) | i | 0.0517µM | i | i | 0.366µM
COc1ccc(C(=O)COc2ccccc2N2C(=O)C3C4C=CC(C4)C3C2=O)cc1 (stereo not given) | i | i | i | i | ?
COc1cc2c(cc1OC)C(=O)C(Br)CC2 (stereo not given) | i | 3.7µM | ? | ? | 4.6µM
COc1ccc(CN2C(=O)CSCC2(C)C(=O)Nc2c(C)cccc2C)cc1OC (stereo not given) | i | i | i | i | i
CC12C(=O)N(c3nccs3)C(=O)C1(C)C1CCC2O1 (stereo not given) | i | i | i | i | i
CCc1ccc2[nH]c(=O)c(CN(CCN3CCCC3)C(=O)NC3CCCCC3)cc2c1 | -56 | 16µM | ? | ? | 23µM
C/C(=N\O)c1cc(Cl)cc(Cl)c1O | -83 | i | i | ? | i
CC/C(=N\N=C(/CC)c1ccccc1N)c1ccccc1N | i | 29µM | i | i | 23µM
CC(C)CC1Nc2ncnc(N3CCN(c4ccccc4)CC3)c2N(Cc2ccc(Br)cc2)C1=O (stereo not given) | i | 16µM | i | i | 18µM
COc1cc(/C=N/Nc2nc(=O)[nH]nc2C)ccc1O | i | i | i | i | i
Cc1[nH]n2c(=O)c3c(nc2c1-c1ccccc1)CCCC3 | i | ? | i | i | ?
Cc1cc(Cl)ccc1NC(=O)Cn1nnc2sc(-c3ccccc3)cc2c1=O | nt | i | nt | nt | ?
COc1ccc(-c2ccnc(SCC(=O)Nc3ccccn3)n2)cc1 | i | ? | i[9.24 µM] | i | 18.4µM
Cn1c(SCC(=O)c2ccc(-c3ccccc3)cc2)nnc1-c1ccco1 | i | i | i | i | 26µM
COc1cc(OC)cc(C(=O)N2c3ccc(F)cc3CCC2C)c1 (stereo not given) | i | 10.3µM | i | i | 11.6µM
CCN(CC)CCOc1ccc(C(O)(Cc2ccc(Cl)cc2)c2ccc(C)cc2)cc1 (stereo not given) | nt | 2.99µM | nt | nt | 4.73µM
O=C(OC(C(=O)NCc1ccc2c(c1)OCO2)c1ccncc1)c1ccc(Cl)nc1 (stereo not given) | i | i | i | i | i
Cc1cc(C)c2c(CN3CCCCCCC3)cc(=O)oc2c1 | i | ? | i | i | ?
COc1ccc(C2NCCc3c2[nH]c2ccccc32)cc1COc1ccc(F)cc1 (stereo not given) | -93.4 | ? | ? | ? | 20.6µM
Cc1ccc(C(=O)Cc2ccccc2)o1 | i | i | i | i | i
CCOc1cc(N2CCOCC2)c(OCC)cc1NC(=O)CN1C(=O)NC(C)(c2ccc(OC)cc2)C1=O (stereo not given) | i | i | i | i | i
